Activity calls are given as the source filed them.
Experiments:
[1] = E. coli DRC41 culture turbidity changes, primary screen, E. coli filamentation inducer project, strain DRC41, OD650, 48 h (AID 1152);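 also: E. coli MC1000 strain DRC41 lacking acrAB efflux pump and sulA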; details: E. coli DRC41 (acrAB sulA), higher = more signal, called active from +8 up or from −8 down
[2] = small-molecule binders of probe aLefty1, primary screen, biochemical, small-molecule microarray, 635/667 nm fluorescence (AID 1153); details: higher = more signal;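 also: score merges spot fluorescence with signal-to-noise ratio from the scanned slide images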
[3] = PSAC antagonists in infected red cells, primary screen, cell-based, P. falciparum Indochina, OD700, 1 h (AID 1154); details: P. falciparum Indochina infected RBC osmotic lysis, higher = more signal, called active from +8 up or from −8 down
[4] = PSAC antagonists in infected red cells, primary screen, cell-based, P. falciparum Indochina, OD700, 2 h (AID 1155);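 also: lysis reports solute entry through the parasite surface anion channel PSAC; channel blockers reduce lysis of infected cells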; details: P. falciparum Indochina infected erythrocytes, osmotic lysis OD700; higher = more signal, called active from +8 up or from −8 down
[5] = osmotic lysis modulators in infected erythrocytes, primary screen, PSAC antagonist project, cell-based, P. falciparum Indochina, OD700, 3 h (AID 1156); details: higher = more signal, called active from +8 up or from −8 down
[6] = PSAC antagonists in infected red cells, primary screen, cell-based, P. falciparum Indochina, OD700, 18 h (AID 1157); details: P. falciparum Indochina infected erythrocytes, osmotic lysis OD700, 18 h; higher = more signal, called active from +8 up or from −8 down
[7] = modulators of S6 phosphorylation in cells, primary screen, cell-based, A549, cytoblot, luminescence, serum-stimulated (AID 1158); details: A549 phospho-S6 cytoblot, 5 h, higher = more signal;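 also: serum-stimulated A549 lung adenocarcinoma cells; signal is phosphorylated S6 detected by cytoblot immunostaining with HRP secondary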
[8] = target: NADPH oxidase 2 (Homo sapiens) (UniProt P04839); assay: NOX2-dependent H2O2 signal modulators, primary screen, NOX inhibitor project, cell-based, HEK293-NOX2, PMA-stimulated, Amplex Red fluorescence (AID 1159); details: 45 min, higher = more signal, called active from +8 up or from −8 down; also: test concentration not given here
[9] = target: NADPH oxidase 4 (Homo sapiens) (UniProt Q9NPH5); assay: NOX4-dependent H2O2 signal modulators, primary screen, NOX inhibitor project, cell-based, HEK293-NOX4, tetracycline-induced, Amplex Red fluorescence (AID 1160); details: 45 min, higher = more signal, called active from +8 up or from −8 down
[10] = target: NADPH oxidase 5 (Homo sapiens) (UniProt Q96PH1); assay: NOX5-dependent H2O2 signal modulators, primary screen, NOX inhibitor project, cell-based, HEK293-NOX5, Amplex Red fluorescence (AID 1161); details: HEK293-NOX5, ionomycin, 45 min, higher = more signal
[11] = A549 cell viability effects, profiling panel, calcein-AM fluorescence, 48 h, basal (AID 1162); details: higher = more signal; also: test concentration not given here
[12] = adipocyte viability effects, profiling panel, cell-based, 3T3-L1 adipocytes, calcein-AM fluorescence, 48 h, basal (AID 1163); details: 3T3-L1 adipocytes viability, higher = more signal; also: test concentration not given here
[13] = HepG2 cell viability effects, profiling panel, calcein-AM fluorescence, 48 h, basal (AID 1164); details: higher = more signal; also: test concentration not given here
[14] = MM1S cell viability effects, profiling panel, calcein-AM fluorescence, 48 h, basal (AID 1165); details: higher = more signal;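 also: viability of MM1S multiple myeloma cells under basal unstimulated conditions; test concentration not given here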
[15] = basal RPMI8226 viability, no added stimulus, profiling panel, cell-based, calcein-AM fluorescence, 48 h, PK04 Diversity Set (AID 1166); details: RPMI8226 myeloma viability, higher = more signal;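 also: cells grown under basal conditions without added stimulus; test concentration not given here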
[16] = basal HepG2 mitochondrial membrane potential changes, profiling panel, cell-based, JC-1 fluorescence, 24 h, 100 nL compound (AID 1167); details: higher = more signal; also: test concentration not given here
[17] = basal 3T3-L1 adipocyte mitochondrial potential changes, profiling panel, cell-based, JC-1 fluorescence, 3T3-L1 adipocytes, 24 h, 100 nL compound (AID 1168); details: JC-1 mitochondrial fluorescence, higher = more signal, called active from +8 up or from −8 down; also: test concentration not given here
[18] = basal RPMI8226 mitochondrial membrane potential changes, profiling panel, cell-based, JC-1 fluorescence, 24 h, 100 nL compound (AID 1169); details: RPMI8226 myeloma, JC-1 mitochondrial potential fluorescence, higher = more signal; also: test concentration not given here
[19] = basal MM1S mitochondrial membrane potential changes, profiling panel, cell-based, JC-1 fluorescence, 24 h, 100 nL compound (AID 1170); details: higher = more signal; also: test concentration not given here
[20] = A549 lung cancer cell viability effects, profiling panel, resazurin fluorescence, 24 h, PK04 Diversity Set (AID 1171); details: higher = more signal, called active from +8 up or from −8 down; also: test concentration not given here

NADPH oxidase 2 (Homo sapiens), sequence (P04839 whole entry, looked up): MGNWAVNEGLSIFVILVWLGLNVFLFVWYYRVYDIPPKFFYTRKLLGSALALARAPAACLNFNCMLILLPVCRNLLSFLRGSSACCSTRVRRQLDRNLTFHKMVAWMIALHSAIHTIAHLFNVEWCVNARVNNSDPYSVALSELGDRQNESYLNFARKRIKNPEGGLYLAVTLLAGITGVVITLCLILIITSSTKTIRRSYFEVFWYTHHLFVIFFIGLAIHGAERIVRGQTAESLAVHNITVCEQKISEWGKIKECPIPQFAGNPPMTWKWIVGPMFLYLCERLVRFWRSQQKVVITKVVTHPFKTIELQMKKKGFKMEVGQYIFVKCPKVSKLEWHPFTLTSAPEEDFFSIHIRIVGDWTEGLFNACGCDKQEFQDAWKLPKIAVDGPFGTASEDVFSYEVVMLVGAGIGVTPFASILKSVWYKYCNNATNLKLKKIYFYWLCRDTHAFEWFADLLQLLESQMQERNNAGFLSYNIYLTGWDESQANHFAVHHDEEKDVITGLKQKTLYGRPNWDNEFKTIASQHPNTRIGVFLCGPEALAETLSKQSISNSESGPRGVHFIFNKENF
NADPH oxidase 5 (Homo sapiens), sequence (Q96PH1 whole entry, looked up): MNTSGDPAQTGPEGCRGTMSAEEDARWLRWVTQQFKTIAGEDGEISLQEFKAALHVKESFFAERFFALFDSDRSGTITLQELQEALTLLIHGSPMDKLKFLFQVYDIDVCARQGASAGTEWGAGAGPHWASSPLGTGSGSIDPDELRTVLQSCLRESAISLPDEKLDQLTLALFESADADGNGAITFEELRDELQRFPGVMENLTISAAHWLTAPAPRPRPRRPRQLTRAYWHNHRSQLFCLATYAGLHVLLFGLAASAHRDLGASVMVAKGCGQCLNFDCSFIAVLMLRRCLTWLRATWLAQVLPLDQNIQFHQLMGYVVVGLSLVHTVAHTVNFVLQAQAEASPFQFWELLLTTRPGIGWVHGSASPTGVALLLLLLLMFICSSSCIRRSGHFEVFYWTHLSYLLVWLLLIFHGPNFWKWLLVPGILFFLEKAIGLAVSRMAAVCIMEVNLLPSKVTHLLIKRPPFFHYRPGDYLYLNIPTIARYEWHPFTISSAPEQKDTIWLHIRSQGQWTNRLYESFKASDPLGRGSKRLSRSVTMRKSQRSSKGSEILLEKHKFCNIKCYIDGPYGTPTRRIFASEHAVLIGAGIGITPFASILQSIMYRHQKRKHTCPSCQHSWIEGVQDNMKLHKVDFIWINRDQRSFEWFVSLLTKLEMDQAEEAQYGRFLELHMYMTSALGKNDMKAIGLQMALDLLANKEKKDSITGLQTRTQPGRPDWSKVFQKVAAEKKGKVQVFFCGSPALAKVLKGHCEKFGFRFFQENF
NADPH oxidase 4 (Homo sapiens), sequence (Q9NPH5 whole entry, looked up): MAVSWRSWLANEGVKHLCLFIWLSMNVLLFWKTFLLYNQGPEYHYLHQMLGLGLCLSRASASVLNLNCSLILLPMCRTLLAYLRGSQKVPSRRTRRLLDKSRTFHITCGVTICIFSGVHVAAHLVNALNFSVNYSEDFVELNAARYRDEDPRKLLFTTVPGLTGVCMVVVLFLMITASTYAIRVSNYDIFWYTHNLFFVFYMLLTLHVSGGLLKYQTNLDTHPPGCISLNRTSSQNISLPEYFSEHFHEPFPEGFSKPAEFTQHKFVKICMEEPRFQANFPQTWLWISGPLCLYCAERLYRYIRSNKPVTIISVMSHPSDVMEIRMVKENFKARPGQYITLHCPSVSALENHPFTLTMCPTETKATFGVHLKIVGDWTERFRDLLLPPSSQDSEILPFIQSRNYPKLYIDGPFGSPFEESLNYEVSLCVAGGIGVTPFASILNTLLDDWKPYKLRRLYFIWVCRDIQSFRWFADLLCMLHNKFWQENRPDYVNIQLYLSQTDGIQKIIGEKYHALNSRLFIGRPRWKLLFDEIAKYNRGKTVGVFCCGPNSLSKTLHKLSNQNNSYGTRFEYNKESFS

| SMILES | z-score [1] | composite z-score [2] | z-score [3] | z-score [4] | z-score [5] | z-score [6] | z-score [7] | z-score [8] | z-score [9] | z-score [10] | z-score [11] | z-score [12] | z-score [13] | z-score [14] | z-score [15] | z-score [16] | z-score [17] | z-score [18] | z-score [19] | z-score [20] |
| --- | --- | --- | --- | --- | --- | --- | --- | --- | --- | --- | --- | --- | --- | --- | --- | --- | --- | --- | --- | --- |
| COc1ccc(C(O)C2C=CC3C(=O)N(c4ccccc4)C(=O)C3N2Nc2ccc([N+](=O)[O-])cc2)cc1OCc1ccccc1 (stereo not given) | -1.64 (inactive) | 1.55 | 14.2 (active) | 2.71 (inactive) | 0.107 (inactive) | 0.926 (inactive) | -0.881 | 0.151 (inactive) | -0.18 (inactive) | -1.29 | -0.805 | -0.64 | -1.09 | 0.324 | -0.378 | -0.608 | -1.46 (inactive) | -0.215 | -0.693 | 0.317 (inactive) |
| [N-]=[N+]=NCc1ccccc1C[C@]1(C(=O)O)N=C(c2ccc(OCCCO)cc2)O[C@H]1c1ccccc1 | -0.0931 (inactive) | 0.0299 | 9.62 (active) | 0.754 (inactive) | -0.468 (inactive) | -0.0988 (inactive) | -0.381 | 0.453 (inactive) | 1.4 (inactive) | 1.68 | -0.755 | -0.4 | -0.509 | -1.19 | -0.388 | -1.62 | 0.336 (inactive) | -0.179 | 0.181 | 0.0055 (inactive) |
| C=CCC(OC(C)=O)[C@@H]1[C@@H](N(Cc2ccc(-c3ccccc3)cc2)C(=O)Cc2ccc(F)cc2)c2cc(OCCCO)ccc2N1C(=O)c1ccc2ccccc2n1 (stereo not given in full) | 1.51 (inactive) | 0.22 | 0.879 (inactive) | 1.19 (inactive) | -0.385 (inactive) | 0.505 (inactive) | 0.374 | -0.632 (inactive) | 0.631 (inactive) | 1.95 | 1.07 | 0.203 | 1.14 | -2.11 | 0.246 | 2.97 | 0.25 (inactive) | -0.359 | 1.7 | 1.37 (inactive) |
| COC(=O)[C@@]1(Cc2ccc(OC)cc2)[C@H]2c3cc(C(=O)N4CCCC4)n(CCc4c[nH]c5cc(F)ccc45)c3C[C@H]2CN1C(=O)c1ccccc1 | -0.429 (inactive) | 1.27 | 3.07 (inactive) | 0.676 (inactive) | 0.745 (inactive) | 1.06 (inactive) | -0.174 | 0.438 (inactive) | 0.0193 (inactive) | -0.293 | 0.866 | -0.124 | 0.172 | -1.08 | -0.758 | -0.37 | 0.492 (inactive) | -0.304 | -0.662 | 0.313 (inactive) |
| COCCOC(=O)N1C(=O)[C@@]2(c3ccccc31)[C@H](c1ccc(O)cc1)N1[C@H](c3ccccc3)[C@H](c3ccccc3)OC(=O)[C@H]1[C@@H]2C(=O)N1CCc2cc(OC)c(OC)cc2C1 | 0.682 (inactive) | -0.181 | 0.428 (inactive) | -0.261 (inactive) | 0.0172 (inactive) | -1 (inactive) | 1.55 | 0.343 (inactive) | 0.594 (inactive) | 1.95 | 0.823 | 0.748 | 2.31 | 0.448 | -0.368 | 0.893 | 2.9 (inactive) | 0.228 | 0.296 | -0.275 (inactive) |
| Cc1cc(C)c(C(O)C2C=CC3C(=O)N(C)C(=O)C3N2Nc2ccccc2)c(C)c1 (stereo not given) | -1.52 (inactive) | 1.5 | 0.277 (inactive) | 0.519 (inactive) | -0.168 (inactive) | 1.03 (inactive) | -0.858 | -0.802 (inactive) | -3.6 (inactive) | -1.96 | -1.02 | -0.904 | -0.798 | -0.305 | -0.681 | -1.73 | -1 (inactive) | -0.207 | 0.434 | -0.551 (inactive) |
| [N-]=[N+]=Nc1ccccc1[C@H]1OC(c2ccc(OCCCO)cc2)=N[C@@]1(CCS(=O)(=O)c1ccccc1)C(=O)O | 0.671 (inactive) | 0.373 | 31.2 (active) | 24.9 (active) | 1.32 (inactive) | 4.75 (inactive) | -0.351 | -2.11 (inactive) | 0.851 (inactive) | -0.73 | 0.318 | 1.69 | -0.0825 | -1.42 | 0.682 | -3.45 | -1.65 (inactive) | 0.0104 | -0.0976 | 0.315 (inactive) |
| COCCOC(=O)N1C(=O)[C@@]2(c3cc(C#CCCO)ccc31)[C@H](C(=O)NC[C@H](O)c1ccccc1)[C@H]1C(=O)O[C@H](c3ccccc3)[C@H](c3ccccc3)N1[C@@H]2c1ccc(O)cc1 | 1.53 (inactive) | 0.0509 | 1.35 (inactive) | 0.706 (inactive) | -0.365 (inactive) | 0.435 (inactive) | 0.391 | 0.745 (inactive) | 0.698 (inactive) | 1.21 | 0.292 | 0.0669 | 0.289 | 0.715 | 0.568 | 0.467 | -0.734 (inactive) | 0.571 | -0.446 | 0.224 (inactive) |
| C=CCC(OC(C)=O)[C@@H]1[C@@H](N(Cc2cc3ccccc3o2)C(=O)c2ccc(C)cc2)c2cc(OCCCO)ccc2N1C(=O)c1ccc2ccccc2c1 (stereo not given in full) | 2.19 (inactive) | 0.168 | 1.32 (inactive) | 0.393 (inactive) | -0.44 (inactive) | 0.0878 (inactive) | 0.147 | 0.355 (inactive) | 0.89 (inactive) | 2.7 | 1.37 | 0.595 | 1.89 | 1.14 | 0.671 | 2.27 | -0.409 (inactive) | 0.33 | 0.748 | 1.43 (inactive) |

Reference: PubChem BioAssay
